PubChem BioAssay AID488834 (National Center for Advancing Translational Sciences (NCATS), 2010)
Activity calls are given as the source filed them. Calls come from the whole dose curve; as a rule, active = well fitted curve in the direction sought with a large enough effect; inactive = no such curve, though single readings can be large or run the other way.

What follows are compounds tested against Lysosomal alpha-glucosidase (Homo sapiens) (UniProt P10253) (assay: qHTS Assay for Inhibitors and Activators of N370S glucocerebrosidase as a Potential Chaperone Treatment of Gaucher Disease: Alpha-Glucosidase Counterscreen for Probe SAR). Settings: purified human alpha-glucosidase, 4-MU fluorogenic substrate.
Excerpt: NIH Chemical Genomics Center [NCGC] NIH Molecular Libraries Probe Production Centers Network [MLPCN] MLPCN Grant: MH086442-01 Assay Submitter (PI): Wei Zheng Glucocerebrosidase (GC) catalyzes the hydrolysis of beta-glucocerebroside to glucose and ceramide in lysosomes. Mutations in the glucocerebrosidase gene result in Gaucher disease, an autosomal recessive lysosomal storage disorder. Many of the mutations encountered in patients with Gaucher disease are missense alterations that may cause misfolding, decreased stability and/or mistrafficking of this lysosomal protein. […] These inhibitors include iminosugar analogs and three non-iminosugar inhibitors identified from a previous HTS of 62,000 compounds with the wild type recombinant enzyme. However, the enhancement of enzyme activity by the chaperone action of an enzyme inhibitor must be balanced against the direct inhibition of the enzyme. An enzyme activator could also function as a chaperone by binding to the enzyme and helping to correct its misfolding and mistrafficking. While activators for GC have not yet been identified, they may have better therapeutic potential than inhibitors. Therefore the discovery and development of chemical activators may provide a new strategy for the chaperone therapy. To characterize compound selectivity, selected hits from the primary screen were screened against purified alpha-glucosidase, a related sugar hydrolase. Alpha-glucosidase is responsible for hydrolysis of terminal, non-reducing 1,4-linked alpha-D-glucose residues with release of alpha-D-glucose.
NCGC Assay Protocol Summary: This is a fluorogenic enzyme assay with 4-methylumbelliferyl-alpha-D-[…] as the substrate and human alpha-glucosidase as the enzyme preparation. Upon the hydrolysis of this fluorogenic substrate, the resulting product, 1. 4-methyllumbelliferone, can be excited at 365 nm and emits at 440 nm which can be detected by a standard fluorescence plate reader. Data were normalized to the controls for basal activity (without enzyme) and 100% activity (with enzyme). The AC50 values were determined from concentration-response data modeled with the standard Hill equation. Assay buffer: 50 mM citric acid (titrated with potassium phosphate to pH 5.0), 0.005% Tween-20, pH 5.0. (pH 5.0 is an optimal condition for this enzyme assay) 1536-well assay protocol for the human alpha-glucosidase: (1) Add 2 ul/well of enzyme (4 nM final) (2) Add 23 nL compounds in DMSO solution. The final titration was 0.7 nM to 77 uM. (3) Add 1 ul of substrate (400 uM final) (4) Incubate at room temperature for 20 min. (5) Add 2 ul stop solution (1M NaOH and 1M Glycine mixture, pH 10) (6) Detect the assay plate in a ViewLux plate reader (PerkinElmer) with Ex=365 nm and Em=440nm. Keywords: Alpha-glucosidase, Pompe Disease, pharmacological chaperone, chaperone therapy, high throughput screening, alpha-glucosidase inhibitor, MLSMR, MLSCN, NIH Roadmap, qHTS and NCGC

| Structure (SMILES) | max response |
| --- | --- |
| O=C(Nc1ccccc1Sc1ccccc1)c1cnn2c1NC(=C1CC1)C=C2C(F)F | -18.1% (inactive) |
| C=C1C=C(C(F)F)n2ncc(C(=O)Nc3ccc(C(C)CC)cc3)c2N1 (stereo unspecified) | -2.76% (inactive) |
| O=C(Nc1ccc2c(c1)CCC2)c1cnn2c1NC(=C1CC1)C=C2C(F)F | -4.43% (inactive) |
| C#Cc1ccc(NC(=O)c2cnn3c(C)cc(C)nc23)cc1 | -2.48% (inactive) |
| O=C(NC1CCCCC1)c1cnn2c1NC(=C1CC1)C=C2C(F)F | -3.85% (inactive) |
| O=C(Nc1ccccc1Sc1ccccc1)c1cnn2c1NC(=C1CC1)C=C2C(F)(F)F | -11.4% (inactive) |
